Hit rate of the full screen: of about 5,500 compounds, about 2,000 (36%) were called active. Roughly 18% stayed inconclusive and do not appear here. The list shows a part of the results. Values without a mark were called inactive. No stated cut-off is given here; in the data, active means normalized growth mostly below about 0.91 (no sharp cut-off); inconclusive means no clear call, values can overlap the other calls; inactive means mostly above about 0.92.
Experiment: chemical genetic growth profiling, strain panel (AID 1159580);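 further: tested at 20 µM; growth read once vehicle control cultures reached saturation at 30 °C; 1 = growth at the plate median or of vehicle wells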
Conditions: growth OD

**Q.** For `Cc1onc(-c2c(Cl)cccc2Cl)c1C(=O)N[C@@H]1C(=O)N2[C@@H]1SC(C)(C)[C@@H]2C(=O)O`, which normalized growth (S. cerevisiae deletion strains, locus YJR066W, strain TOR1, stronger effect = lower value) is on record?
**A.** 0.946

**Q.** What about the normalized growth (S. cerevisiae deletion strains, locus YJR075W, strain HOC1, stronger effect = lower value) of the same compound?
**A.** 1.02

**Q.** What about the normalized growth (S. cerevisiae deletion strains, locus YKL009W, strain mrt4, stronger effect = lower value) of the same compound?
**A.** 0.986

**Q.** And the normalized growth (S. cerevisiae deletion strains, locus YKL068W, stronger effect = lower value)?
**A.** 1.01

**Q.** What about the normalized growth (S. cerevisiae deletion strains, locus YKL085W, strain MDH1 (second series), stronger effect = lower value) of the same compound?
**A.** 0.999

**Q.** And the normalized growth (S. cerevisiae deletion strains, locus YKL085W, strain MDH1, stronger effect = lower value)?
**A.** 0.999

**Q.** And the normalized growth (S. cerevisiae deletion strains, locus YKL160W, strain elf1, stronger effect = lower value)?
**A.** 0.982

**Q.** What about the normalized growth (S. cerevisiae deletion strains, locus YKL190W, strain CNB1, stronger effect = lower value) of the same compound?
**A.** 1.01

**Q.** And the normalized growth (S. cerevisiae deletion strains, locus YKR001C, strain vps1, stronger effect = lower value)?
**A.** 1

**Q.** What about the normalized growth (S. cerevisiae deletion strains, locus YKR026C, strain gcn3, stronger effect = lower value) of the same compound?
**A.** 1.47 [resistant] (active)

**Q.** And the normalized growth (S. cerevisiae deletion strains, locus YKR091W, strain srl3, stronger effect = lower value)?
**A.** 1

**Q.** And the normalized growth (S. cerevisiae deletion strains, locus YLL001W, strain dnm1, stronger effect = lower value)?
**A.** 0.962

**Q.** What about the normalized growth (S. cerevisiae deletion strains, locus YLL026W, stronger effect = lower value) of the same compound?
**A.** 1

**Q.** What about the normalized growth (S. cerevisiae deletion strains, locus YLL041C, strain sdh2, stronger effect = lower value) of the same compound?
**A.** 0.987

**Q.** What about the normalized growth (S. cerevisiae deletion strains, locus YLR027C, strain aat2, stronger effect = lower value) of the same compound?
**A.** 0.991

**Q.** What about the normalized growth (S. cerevisiae deletion strains, locus YLR039C, strain RIC1, stronger effect = lower value) of the same compound?
**A.** 1.03

**Q.** And the normalized growth (S. cerevisiae deletion strains, locus YLR058C, strain SHM2, stronger effect = lower value)?
**A.** 1.02

**Q.** And the normalized growth (S. cerevisiae deletion strains, locus YLR102C, strain apc9, stronger effect = lower value)?
**A.** 0.994

**Q.** What about the normalized growth (S. cerevisiae deletion strains, locus YLR113W, strain HOG1, stronger effect = lower value) of the same compound?
**A.** 1.06

**Q.** And the normalized growth (S. cerevisiae deletion strains, locus YLR221C, strain rsa3, stronger effect = lower value)?
**A.** 1.05

**Q.** And the normalized growth (S. cerevisiae deletion strains, locus YLR258W, strain gsy2, stronger effect = lower value)?
**A.** 1.02

**Q.** What about the normalized growth (S. cerevisiae deletion strains, locus YLR262C, strain YPT6 (second series), stronger effect = lower value) of the same compound?
**A.** 0.961

**Q.** What about the normalized growth (S. cerevisiae deletion strains, locus YLR262C, strain YPT6, stronger effect = lower value) of the same compound?
**A.** 1.02

**Q.** What about the normalized growth (S. cerevisiae deletion strains, locus YLR268W, strain sec22, stronger effect = lower value) of the same compound?
**A.** 0.987

**Q.** And the normalized growth (S. cerevisiae deletion strains, locus YLR320W, strain mms22, stronger effect = lower value)?
**A.** 1.06

**Q.** What about the normalized growth (S. cerevisiae deletion strains, locus YLR330W, strain CHS5, stronger effect = lower value) of the same compound?
**A.** 1.02

**Q.** And the normalized growth (S. cerevisiae deletion strains, locus YLR342W, strain FKS1 (second series), stronger effect = lower value)?
**A.** 1.04

**Q.** What about the normalized growth (S. cerevisiae deletion strains, locus YLR342W, strain FKS1, stronger effect = lower value) of the same compound?
**A.** 0.979

**Q.** And the normalized growth (S. cerevisiae deletion strains, locus YLR357W, strain rsc2, stronger effect = lower value)?
**A.** 0.98

**Q.** And the normalized growth (S. cerevisiae deletion strains, locus YLR370C, strain arc18, stronger effect = lower value)?
**A.** 1.01

**Q.** What about the normalized growth (S. cerevisiae deletion strains, locus YLR371W, strain rom2, stronger effect = lower value) of the same compound?
**A.** 0.985

**Q.** And the normalized growth (S. cerevisiae deletion strains, locus YLR384C, strain iki3, stronger effect = lower value)?
**A.** 0.977

**Q.** What about the normalized growth (S. cerevisiae deletion strains, locus YLR418C, strain cdc73, stronger effect = lower value) of the same compound?
**A.** 0.946

**Q.** What about the normalized growth (S. cerevisiae deletion strains, locus YML016C, strain PPZ1, stronger effect = lower value) of the same compound?
**A.** 1.02

**Q.** And the normalized growth (S. cerevisiae deletion strains, locus YML032C, strain rad52, stronger effect = lower value)?
**A.** 0.987

**Q.** And the normalized growth (S. cerevisiae deletion strains, locus YML120C, strain ndi1, stronger effect = lower value)?
**A.** 0.99

**Q.** And the normalized growth (S. cerevisiae deletion strains, locus YML124C, strain tub3, stronger effect = lower value)?
**A.** 0.985

**Q.** What about the normalized growth (S. cerevisiae deletion strains, locus YMR058W, strain fet3, stronger effect = lower value) of the same compound?
**A.** 1.01

**Q.** What about the normalized growth (S. cerevisiae deletion strains, locus YMR078C, strain ctf18, stronger effect = lower value) of the same compound?
**A.** 0.991

**Q.** And the normalized growth (S. cerevisiae deletion strains, locus YMR125W, strain sto1, stronger effect = lower value)?
**A.** 0.951

**Q.** And the normalized growth (S. cerevisiae deletion strains, locus YMR129W, stronger effect = lower value)?
**A.** 0.997

**Q.** And the normalized growth (S. cerevisiae deletion strains, locus YMR205C, strain PFK2, stronger effect = lower value)?
**A.** 0.984

**Q.** And the normalized growth (S. cerevisiae deletion strains, locus YMR223W, strain ubp8, stronger effect = lower value)?
**A.** 0.973

**Q.** What about the normalized growth (S. cerevisiae deletion strains, locus YMR231W, strain pep5, stronger effect = lower value) of the same compound?
**A.** 0.985

**Q.** What about the normalized growth (S. cerevisiae deletion strains, locus YMR307W, strain GAS1, stronger effect = lower value) of the same compound?
**A.** 1.02

**Q.** What about the normalized growth (S. cerevisiae deletion strains, locus YNL067W, strain RPL9B, stronger effect = lower value) of the same compound?
**A.** 1

**Q.** And the normalized growth (S. cerevisiae deletion strains, locus YNL071W, strain lat1, stronger effect = lower value)?
**A.** 0.998

**Q.** What about the normalized growth (S. cerevisiae deletion strains, locus YNL128W, strain TEP1, stronger effect = lower value) of the same compound?
**A.** 1.01

**Q.** What about the normalized growth (S. cerevisiae deletion strains, locus YNL183C, strain NPR1, stronger effect = lower value) of the same compound?
**A.** 1

**Q.** And the normalized growth (S. cerevisiae deletion strains, locus YNL209W, strain ssb2, stronger effect = lower value)?
**A.** 1.02

**Q.** What about the normalized growth (S. cerevisiae deletion strains, locus YNL233W, strain BNI4, stronger effect = lower value) of the same compound?
**A.** 0.997

**Q.** What about the normalized growth (S. cerevisiae deletion strains, locus YNL248C, strain rpa49, stronger effect = lower value) of the same compound?
**A.** 1.03

**Q.** And the normalized growth (S. cerevisiae deletion strains, locus YNL250W, strain rad50, stronger effect = lower value)?
**A.** 0.989

**Q.** What about the normalized growth (S. cerevisiae deletion strains, locus YNL271C, strain bni1, stronger effect = lower value) of the same compound?
**A.** 0.98

**Q.** And the normalized growth (S. cerevisiae deletion strains, locus YNL298W, strain CLA4, stronger effect = lower value)?
**A.** 0.999

**Q.** And the normalized growth (S. cerevisiae deletion strains, locus YNL307C, strain MCK1, stronger effect = lower value)?
**A.** 0.987

**Q.** And the normalized growth (S. cerevisiae deletion strains, locus YNL322C, strain KRE1 (second series), stronger effect = lower value)?
**A.** 0.965

**Q.** And the normalized growth (S. cerevisiae deletion strains, locus YNL322C, strain KRE1, stronger effect = lower value)?
**A.** 1.01

**Q.** And the normalized growth (S. cerevisiae deletion strains, locus YNR049C, strain mso1, stronger effect = lower value)?
**A.** 0.991

**Q.** What about the normalized growth (S. cerevisiae deletion strains, locus YNR052C, strain pop2, stronger effect = lower value) of the same compound?
**A.** 0.997

**Q.** What about the normalized growth (S. cerevisiae deletion strains, locus YOL006C, strain TOP1, stronger effect = lower value) of the same compound?
**A.** 1.03

**Q.** What about the normalized growth (S. cerevisiae deletion strains, locus YOL012C, strain htz1) of the same compound?
**A.** 1.88

**Q.** What about the normalized growth (S. cerevisiae deletion strains, locus YOL147C, strain pex11, stronger effect = lower value) of the same compound?
**A.** 0.987

**Q.** What about the normalized growth (S. cerevisiae deletion strains, locus YOR001W, strain rrp6, stronger effect = lower value) of the same compound?
**A.** 0.972

**Q.** And the normalized growth (S. cerevisiae deletion strains, locus YOR061W, strain CKA2, stronger effect = lower value)?
**A.** 1.03

**Q.** And the normalized growth (S. cerevisiae deletion strains, locus YOR069W, strain VPS5, stronger effect = lower value)?
**A.** 1.02

**Q.** And the normalized growth (S. cerevisiae deletion strains, locus YOR070C, strain gyp1, stronger effect = lower value)?
**A.** 1.01

**Q.** And the normalized growth (S. cerevisiae deletion strains, locus YOR080W, strain dia2, stronger effect = lower value)?
**A.** 0.967

**Q.** What about the normalized growth (S. cerevisiae deletion strains, locus YOR083W, strain WHI5, stronger effect = lower value) of the same compound?
**A.** 0.964

**Q.** What about the normalized growth (S. cerevisiae deletion strains, locus YOR106W, strain vam3, stronger effect = lower value) of the same compound?
**A.** 0.957

**Q.** What about the normalized growth (S. cerevisiae deletion strains, locus YOR136W, strain idh2, stronger effect = lower value) of the same compound?
**A.** 0.988

**Q.** What about the normalized growth (S. cerevisiae deletion strains, locus YOR144C, strain elg1, stronger effect = lower value) of the same compound?
**A.** 0.989

**Q.** What about the normalized growth (S. cerevisiae deletion strains, locus YOR184W, strain ser1, stronger effect = lower value) of the same compound?
**A.** 0.978

**Q.** And the normalized growth (S. cerevisiae deletion strains, locus YOR231W, strain MKK1, stronger effect = lower value)?
**A.** 1.06

**Q.** What about the normalized growth (S. cerevisiae deletion strains, locus YOR265W, strain rbl2, stronger effect = lower value) of the same compound?
**A.** 0.985

**Q.** What about the normalized growth (S. cerevisiae deletion strains, locus YOR270C, strain vph1, stronger effect = lower value) of the same compound?
**A.** 0.995

**Q.** What about the normalized growth (S. cerevisiae deletion strains, locus YOR290C, strain snf2, stronger effect = lower value) of the same compound?
**A.** 1.03

**Q.** And the normalized growth (S. cerevisiae deletion strains, locus YOR316C, strain cot1, stronger effect = lower value)?
**A.** 0.998

**Q.** What about the normalized growth (S. cerevisiae deletion strains, locus YPL051W, strain arl3, stronger effect = lower value) of the same compound?
**A.** 1.01

**Q.** And the normalized growth (S. cerevisiae deletion strains, locus YPL078C, strain atp4, stronger effect = lower value)?
**A.** 0.951

**Q.** And the normalized growth (S. cerevisiae deletion strains, locus YPL106C, strain sse1, stronger effect = lower value)?
**A.** 0.964

**Q.** And the normalized growth (S. cerevisiae deletion strains, locus YPL240C, strain hsp82, stronger effect = lower value)?
**A.** 0.998

**Q.** What about the normalized growth (S. cerevisiae deletion strains, locus YPL241C, strain CIN2, stronger effect = lower value) of the same compound?
**A.** 1.02

**Q.** What about the normalized growth (S. cerevisiae deletion strains, locus YPL256C, strain CLN2, stronger effect = lower value) of the same compound?
**A.** 1.04

**Q.** What about the normalized growth (S. cerevisiae deletion strains, locus YPR119W, strain clb2, stronger effect = lower value) of the same compound?
**A.** 0.99

**Q.** What about the normalized growth (S. cerevisiae deletion strains, locus YPR141C, strain kar3, stronger effect = lower value) of the same compound?
**A.** 1

**Q.** And the normalized growth (S. cerevisiae deletion strains, locus YPR163C, strain tif3, stronger effect = lower value)?
**A.** 0.998

**Q.** What about the normalized growth (S. cerevisiae deletion strains, locus YPR167C, strain met16, stronger effect = lower value) of the same compound?
**A.** 0.985

**Q.** And the normalized growth (S. cerevisiae deletion strains, strain wtn01, stronger effect = lower value)?
**A.** 0.97

**Q.** And the normalized growth (S. cerevisiae strains, strain wild type, stronger effect = lower value)?
**A.** 1.02
